These results are taken from PubChem BioAssay (NCATS).

Where “and” joins values, the source holds several entries; their conditions need not be identical. Equal values may be shown once. Records with an inconclusive call do not appear. Unmarked numbers belong to inactive results. Calls of active or inactive are those of the source. Calls follow the shape of the dose curve; as a rule, active = well fitted curve in the direction sought with a large enough effect; inconclusive = small, poorly fitted or top-dose-only effect, or another doubt; inactive = no such curve, though single readings can be large; an effect the other way counts as inactive or inconclusive.

In experiment [1] the target is Cellular tumor antigen p53 (Homo sapiens) (UniProt P04637). Put plainly: Primary qHTS for small molecule compounds that upregulate eGFP-tagged delta133p53alpha (in N-terminal) cells. (AID 2060322). Also: nearly all actives have a fitted effect of over 75% in size. Also: potency is read from the fitted curve at half-maximal effect.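 As to activation: series mostly up to about 56 µM; 0% = DMSO vehicle and 100% = reference activator.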 The following applies: NCI-H358 eGFP-delta133p53alpha fluorescence, 24 h; activation: hits give high values. The method in brief:
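NCI-H358 cells pre-induced 24 h with 10 ng/ml doxycycline to express N-terminal eGFP-delta133p53alpha, then dosed 24 h at 37C without doxycycline; fixed, Hoechst-stained, GFP intensity by laser scanning cytometry, normalized to DMSO (0%) and 57.5 uM 5-azacytidine (100%).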
(In qHTS, concentration-response curves come from the screen itself.)

Experiment [2] deals with Aldehyde dehydrogenase, mitochondrial (Homo sapiens) (UniProt P05091). Description: qHTS for Inhibitors of the Aldehyde Dehydrogenase Family (ALDH2) Primary screen (AID 2061308).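 Also: plate controls were vehicle for no effect and reference inhibitor for full effect; nearly all actives have a fitted effect of over 55% in size.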
Experiment [3] has as its target Retinaldehyde dehydrogenase 3 (Homo sapiens) (UniProt P47895). Description: qHTS for Inhibitors of the Aldehyde Dehydrogenase Family (ALDH1A3) Primary screen (AID 2061315).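 Also: plate controls were DMSO vehicle for no effect and reference inhibitor for full effect.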
Experiment [4] can be described thus: BET inhibitor-based combinations targeting novel dependencies in MECOM-rearranged (r) AML: SET-2 cell line (AID 2202231). Also: nearly all actives have a fitted effect of over 35% in size. Also: potency is read from the fitted curve at half-maximal effect.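 As to viability: plate controls were DMSO treated cells for no effect and wells without cells for full effect.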 The following applies: SET-2 AML cells viability, CellTiter-Glo luminescence, 48 h; viability: hits give low values, concentration not given here. The method in brief:
(§1)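 A 48 hr incubation preceded viability reading by CellTiter-Glo, with 15 min room-temperature development. Dose series had 11 points; normalization used DMSO and empty wells; AUC was computed and mean-centered per line as Z-AUC.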
On the technique in general: Cellular ATP, detected with luciferase, serves as a proxy for viable cell number.

Experiment [5] in a line: BET inhibitor-based combinations targeting novel dependencies in MECOM-rearranged (r) AML: OCI-AML3 cell line (AID 2202232). Also: nearly all actives have a fitted effect of over 35% in size. Also: potency is read from the fitted curve at half-maximal effect. To be noted: Potency: OCI-AML3 viability. The method in brief: as §1
Experiment [6] can be described thus: BET inhibitor-based combinations targeting novel dependencies in MECOM-rearranged (r) AML: UCSD-AML1 cell line (AID 2202235). Also: nearly all actives have a fitted effect of over 40% in size. Also: potency is read from the fitted curve at half-maximal effect. The method in brief: (§2)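 Each compound is tested in an 11-point concentration series against 500 seeded cells/well for 48 hr. The luminescent viability signal is normalized to DMSO and blank wells, then reduced to AUC and a cell-line-centred Z-AUC.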

Experiment [7] can be described thus: BET inhibitor-based combinations targeting novel dependencies in MECOM-rearranged (r) AML: AML-194 cell line (AID 2202237; also: nearly all actives have a fitted effect of over 40% in size; also: potency is read from the fitted curve at half-maximal effect). The method in brief:
as §1

Experiment [8] can be described thus: BET inhibitor-based combinations targeting novel dependencies in MECOM-rearranged (r) AML: MV-4-11 cell line (AID 2202233). Also: nearly all actives have a fitted effect of over 45% in size. Also: potency is read from the fitted curve at half-maximal effect. The method in brief:
as §2

Experiment [9] is described as follows: BET inhibitor-based combinations targeting novel dependencies in MECOM-rearranged (r) AML: HNT-34 cell line (AID 2202234). Also: nearly all actives have a fitted effect of over 35% in size. Also: potency is read from the fitted curve at half-maximal effect. The method in brief: as §2
Experiment [10] can be described thus: BET inhibitor-based combinations targeting novel dependencies in MECOM-rearranged (r) AML: AML-191 cell line (AID 2202236; also: nearly all actives have a fitted effect of over 35% in size; also: potency is read from the fitted curve at half-maximal effect). The method in brief:
as §1

Chain of Cellular tumor antigen p53 (Homo sapiens) (P04637 whole entry, looked up): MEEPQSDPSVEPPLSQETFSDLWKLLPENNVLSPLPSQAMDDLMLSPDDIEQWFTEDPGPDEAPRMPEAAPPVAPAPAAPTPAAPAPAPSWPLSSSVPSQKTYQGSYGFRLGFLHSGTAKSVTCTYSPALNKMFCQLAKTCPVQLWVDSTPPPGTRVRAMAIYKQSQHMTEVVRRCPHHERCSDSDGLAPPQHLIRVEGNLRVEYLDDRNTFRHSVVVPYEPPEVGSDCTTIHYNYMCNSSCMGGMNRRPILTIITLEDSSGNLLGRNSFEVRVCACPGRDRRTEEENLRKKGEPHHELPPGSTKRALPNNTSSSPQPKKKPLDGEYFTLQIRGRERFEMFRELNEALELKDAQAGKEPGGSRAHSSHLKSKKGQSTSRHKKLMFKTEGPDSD

`Cc1c(NC(=O)c2ccc(C(C)(C)C)cc2)cccc1-c1cn(C)c(=O)c(Nc2ccc(C(=O)N3CCOCC3)cc2)n1`: the activation in experiment [1] was 63.1% and -9.82%. In addition, the Potency entry in experiment [2], in experiment [3], in [5], in experiment [6] and in experiment [7] was “inactive” throughout. Further, the Potency in experiment [4] was 16.6 µM (active).
In the case of `CNC(=O)c1ccc(Nc2ncc(C(F)(F)F)c(NCc3nccnc3N(C)S(C)(=O)=O)n2)cc1`, the Potency in experiment [1] was 12 µM (active); in experiment [4], 3.32 µM (active); in experiment [8], 296 nM (active); in [9], 1.86 µM (active); in experiment [6] it was 2630 nM (active); in [10] it was 2.95 µM (active). In experiment [7], the Potency is 3.72 µM (active). The Potency entry in experiment [2] and in [3] was “inactive” in each case.
`Cc1ccn(-c2ccc(-c3ncco3)cc2)c(=O)c1-c1ccc2nc(N)ncc2c1`: the activation in [1] was 28.6%. The Potency entry in [2] and in experiment [3] was “inactive” each time. The viability (in general, a read-out of living cells in per cent, often relative to untreated cells) in experiment [4] is 114%. Also, the Potency is 6610 nM (active) in [8] and 0.372 µM (active) in experiment [9].
`COc1cc(C(=O)NC2CCN(C)CC2)c(F)cc1Nc1ncc2c(n1)N(C1CCCC1)CC(F)(F)C(=O)N2C`: the activation in experiment [1] was 17%. The Potency entry in experiment [2] and in [3] was “inactive” each time. The Potency is 0.0934 µM (active) in experiment [4]; 105 nM (active) in experiment [8]; 0.105 µM (active) in experiment [9]; 105 nM (active) in [6]; 0.118 µM (active) in experiment [10]; 0.0833 µM (active) in experiment [7].
Regarding `CS(=O)(=O)c1ccc(C2=C(c3ccccc3)C(=O)OC2)cc1`, in [1], the activation is -5.73%. Further, the Potency entry in experiment [2], in [3], in [8], in experiment [9], in [6] and in [10] was “inactive” each time. The Potency result in experiment [7] is “inactive”. Moreover, the viability in experiment [4] is 95.1%.
Turning to `COc1ccc(C(=O)C2CCN(CC(=O)N(Cc3nc4c(c(=O)[nH]3)COCC4)CC3CC3)CC2)cc1`, in [1], the activation is 25.7%. Besides, the Potency result in experiment [2], in experiment [3], in experiment [8], in experiment [9], in experiment [6] and in experiment [7] was “inactive” each time. Moreover, the viability in [4] is 110%.
Regarding `CC1c2ccccc2CN1NC(=O)c1ccc(Cl)c(S(N)(=O)=O)c1` (stereo unspecified), in experiment [1], the activation is 6.69%. In addition, the Potency entry in experiment [2], in [3], in [8], in experiment [9], in [6] and in experiment [10] was “inactive” throughout. The Potency entry in experiment [7] is “inactive”. Also, the viability in experiment [4] was 109%.
Regarding `Cn1cnc(-c2cc3nccc(Oc4ccc(NC(=S)NC(=O)Cc5ccccc5)cc4F)c3s2)c1`, in experiment [1], the activation is -7.76% and 19.6%. In addition, the Potency entry in [2] and in experiment [3] was “inactive” each time. In addition, the viability in [4] is 78.9%. In addition, the Potency in experiment [8] is 105 nM (active); in [9], 3.72 µM (active).
As to `O=C(NC1CCOCC1)c1ccc(-c2cc(-c3cn[nH]c3-c3ccccn3)ccn2)cc1`, the activation in [1] is 37.2% and 4.46%. Also, the Potency result in [2], in experiment [3], in [5], in experiment [6], in [10] and in [7] was “inactive” in each case. In experiment [4], the viability is 101%.
On to `COc1ncc(-c2ccc3c(Nc4cc(Oc5cc(F)cc(F)c5)cc(C(=O)O)c4)c(S(=O)(=O)NC4CC4)cnc3c2)c(OC)n1`, for which the activation in [1] was -3.34%. Besides, the Potency result in experiment [2], in experiment [3], in experiment [5], in experiment [6], in [10] and in experiment [7] was “inactive” throughout. For the same compound, the viability in experiment [4] is 110%.
For `CC(C)c1cc(C(C)C)c(CC(=O)NS(=O)(=O)Oc2c(C(C)C)cccc2C(C)C)c(C(C)C)c1`, the activation in experiment [1] was 11.6% and 19%. Also, the Potency result in [2], in experiment [3], in [6] and in experiment [7] was “inactive” throughout. In experiment [4], the viability was 106%. In addition, the figures for the Potency in experiment [8], in experiment [9] and in experiment [10] were 5250 nM (active), 7.42 µM (active) and 8.33 µM (active), respectively.
Consider `COc1ccc(-c2cnc3c(-c4cccc5ncccc45)cnn3c2)cc1`, for which the activation in experiment [1] was 16.1%. Besides, the Potency result in experiment [2], in experiment [3], in [9], in experiment [6], in experiment [10] and in experiment [7] was “inactive” each time. The viability in experiment [4] is 119%. The Potency in [8] was 7420 nM (active).
Regarding `CC(C)(C)C(=O)CN1C(=O)[C@H](NC(=O)Nc2cccc(C(=O)O)c2)CN(C2CCCCC2)c2ccccc21`, in experiment [1], the activation was -7.67%. The Potency entry in experiment [2], in experiment [3], in experiment [8], in experiment [9], in experiment [10] and in experiment [7] was “inactive” each time. Further, in [4], the viability was 110%.
Turning to `CCCCOC(=O)NS(=O)(=O)c1sc(CC(C)C)cc1-c1ccc(Cn2ccnc2)cc1`, the activation in [1] was 6.25%. The Potency entry in experiment [2], in [3], in experiment [5], in [6] and in [7] was “inactive” in each case. The viability in experiment [4] was 80.2%.
In the case of `Cc1[nH]c2ccc(F)cc2c1-c1nc2c3cccnc3c3ncccc3c2[nH]1`, the activation in experiment [1] was -1%. Further, the Potency result in experiment [2] and in experiment [3] was “inactive” throughout. For the same compound, the Potency in experiment [4] is 2.7 µM (active); in [8], 605 nM (active); in experiment [9], 0.679 µM (active); in [6], 679 nM (active); in [10], 0.539 µM (active); in experiment [7] it was 0.762 µM (active).
Turning to `Cc1cccc(Nc2nc(N[C@@H]3CCCC[C@H]3N)ncc2C(N)=O)c1`, in experiment [1], the activation was 14.8%. In addition, the Potency result in experiment [2] and in experiment [3] was “inactive” throughout. The Potency in experiment [4] was 29.5 µM (active); in experiment [5] it was 16.6 µM (active); in experiment [10], 18.6 µM (active); in [7], 16.6 µM (active).
For the compound `Cc1c(Cn2c(C)nc3c(C(=O)O)cc(N4CCOCC4)cc32)cccc1C(F)(F)F`, the activation in experiment [1] was -0.853% and -13.4%. In addition, the Potency result in experiment [2], in experiment [3] and in experiment [7] was “inactive” each time. For the same compound, the viability in experiment [4] was 98.9%. In addition, the Potency is 4680 nM (active) in experiment [8], 5.9 µM (active) in experiment [9] and 4.68 µM (active) in experiment [10].
